Experiment [1] can be described thus: qHTS RealTime-Glo MT Cell Viability Assay in HEK293 cells - 40 hour (AID 1224874). Further: nearly all actives have a fitted effect of over 50% in size. Further: potency means the concentration at half of the fitted maximal effect. To be noted: RealTime-Glo luminescence; max response: stronger effect = lower value. The method, boiled down:
(§1)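 Luminescence readout at each listed time point; HEK293, 600 cells/well, RealTime-Glo MT reagent added with cells; compounds pinned (23 nL in DMSO) after 5 h at 37 C; continuous culture at 37 C.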

Experiment [2] is described as follows: A CellTox Green Cytotoxicity Assay to monitor cytotoxicity in HEK293 cells - 24 hour (AID 1224875). Further: series mostly up to about 77 µM; nearly all actives have a fitted effect of over 45% in size. The procedure, abridged: (§2)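 Read-out: fluorescence of a cell-impermeant cyanine dye staining DNA of dead cells, proportional to cytotoxicity. HEK293, 600 cells/well with reagent, compound (23 nL DMSO) added after 5 h; reads at 0, 8, 16, 24, 32, 40 h.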
Experiment [3] is described as follows: qHTS RealTime-Glo MT Cell Viability Assay in HepG2 cells - 32 hour (AID 1224877). Further: nearly all actives have a fitted effect of over 55% in size. The method, boiled down: (§3)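 Real-time, nonlytic viability: 600 HepG2 cells/well mixed with NanoLuc enzyme plus prosubstrate; 5 h settle, compound (DMSO) added by pintool; luminescence monitored over 40 h at 37 C.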
The nature of experiment [4]: A CellTox Green Cytotoxicity Assay to monitor cytotoxicity in HepG2 cells - 24 hour (AID 1224878). Further: nearly all actives have a fitted effect of over 45% in size. The method, boiled down: (§4)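 HepG2, 600 cells/well premixed w/ CellTox Green; 5 h settle, 37 C/5% CO2; pintool cpd add (DMSO); 37 C, 40 h; fluorescence read at 0, 8, 16, 24, 32, 40 h.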
Experiment [5] is described as follows: qHTS RealTime-Glo MT Cell Viability Assay in HEK293 cells - 0 hour (AID 1224880). Further: top concentration of the series differs between compounds; nearly all actives have a fitted effect of over 45% in size. The procedure, abridged:
as §1

Experiment [6] can be described thus: A CellTox Green Cytotoxicity Assay to monitor cytotoxicity in HEK293 cells - 32 hour (AID 1224881). Further: nearly all actives have a fitted effect of over 40% in size. Further: potency means the concentration at half of the fitted maximal effect. The procedure, abridged:
as §2

A short description of experiment [7]: A CellTox Green Cytotoxicity Assay to monitor cytotoxicity in HepG2 cells - 0 hour (AID 1224882). Further: nearly all actives have a fitted effect of over 35% in size. The procedure, abridged: as §4
Experiment [8] in a line: A CellTox Green Cytotoxicity Assay to monitor cytotoxicity in HepG2 cells - 32 hour (AID 1224883). Further: nearly all actives have a fitted effect of over 50% in size. The method, boiled down:
as §4

Experiment [9] in a line: A CellTox Green Cytotoxicity Assay to monitor cytotoxicity in HEK293 cells - 8 hour (AID 1224884). Further: nearly all actives have a fitted effect of over 35% in size. Further: potency means the concentration at half of the fitted maximal effect. The procedure, abridged:
as §2

Experiment [10] in a line: qHTS RealTime-Glo MT Cell Viability Assay in HepG2 cells - 16 hour (AID 1224885). Further: nearly all actives have a fitted effect of over 50% in size. The method, boiled down:
as §3

Experiment [11] in a line: qHTS RealTime-Glo MT Cell Viability Assay in HEK293 cells - 24 hour (AID 1224886). Further: nearly all actives have a fitted effect of over 50% in size. Further: potency means the concentration at half of the fitted maximal effect. The method, boiled down:
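Cells + reagent dispensed (600 cells/well, HEK293) → 5 h at 37 C/5% CO2 → 23 nL compound in DMSO pinned → 40 h at 37 C → luminescence read at 0, 8, 16, 24, 32, 40 h.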

Experiment [12] can be described thus: qHTS RealTime-Glo MT Cell Viability Assay in HEK293 cells - 8 hour (AID 1224887). The method, boiled down: as §1
A short description of experiment [13]: A CellTox Green Cytotoxicity Assay to monitor cytotoxicity in HEK293 cells - 16 hour (AID 1224888). Further: nearly all actives have a fitted effect of over 35% in size. The procedure, abridged: as §2
Experiment [14] is described as follows: qHTS RealTime-Glo MT Cell Viability Assay in HepG2 cells - 0 hour (AID 1224889). Further: nearly all actives have a fitted effect of over 50% in size. The procedure, abridged: as §3
The nature of experiment [15]: A CellTox Green Cytotoxicity Assay to monitor cytotoxicity in HepG2 cells - 8 hour (AID 1224890). Further: nearly all actives have a fitted effect of over 45% in size. Further: potency means the concentration at half of the fitted maximal effect. The method, boiled down:
as §4

A short description of experiment [16]: qHTS assay to identify small molecule antagonists of the estrogen receptor alpha (ER-alpha) signaling pathway using the BG1 cell line in the presence of 0.1 nM 17-beta-estradiol - cell viability counter screen (AID 1259241). Further: nearly all actives have a fitted effect of over 40% in size. The procedure, abridged:
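VM7Luc4E2, 4,000 cells/well, phenol red-free medium + 10% charcoal-stripped FBS; 24 hr plating; cpd + 0.1 nM E2 final, 22 hr 37C/5% CO2; CellTiter-Fluor 30 min, fluorescence.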

Experiment [17] can be described thus: qHTS assay to identify small molecule antagonists of the androgen receptor (AR) signaling pathway using the MDA cell line in the presence of 0.5 nM R1881 - cell viability counter screen (AID 1259242). Further: nearly all actives have a fitted effect of over 45% in size. The procedure, abridged:
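Live-cell protease fluorescence, CellTiter-Fluor, 30 min at 37C. Cells: MDA-kb2, 3,000/well, preincubated 5 hr. Compounds plus 0.5 nM R1881 final, 16 hr, 37C, 0% CO2.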

Experiment [18] in a line: A CellTox Green Cytotoxicity Assay to monitor cytotoxicity in HepG2 cells - 16 hour (AID 1224876). Further: nearly all actives have a fitted effect of over 45% in size. The procedure, abridged: as §4
For experiment [19], the target named is Androgen receptor (Homo sapiens) (UniProt P10275). Description: qHTS assay to identify small molecule antagonists of the androgen receptor (AR) signaling pathway using the MDA cell line in the presence of 0.5 nM R1881 (AID 1259243). Further: nearly all actives have a fitted effect of over 50% in size. Further: potency means the concentration at half of the fitted maximal effect. The procedure, abridged:
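MDA-kb2, MMTV-luc (AR/GR elements); 3,000 cells/well; cpd + 0.5 nM R1881 final; 16 hr 37C, 0% CO2; ONE-Glo 30 min RT; luminescence.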

A short description of experiment [20]: A CellTox Green Cytotoxicity Assay to monitor cytotoxicity in HepG2 cells - 40 hour (AID 1224879). Further: nearly all actives have a fitted effect of over 40% in size. The procedure, abridged:
as §4

Values joined by “and” are separate entries in the source; they are usually repeats but may differ in a detail not shown here. Identical values can stand only once. Inconclusive results are not listed. Where a structure was tested more than once in an assay, its records may differ in their call. Active and inactive are the calls of the source. The call rests on the fitted dose curve; in most records, active means well fitted curve in the direction sought with a large enough effect in the repeat runs; inconclusive means weak or mixed curves; inactive means no such curve, though single readings can be large; an effect the other way counts as inactive or inconclusive.
On the % scale 0 is the no-effect control and ±100 the full control effect.

Chain of Androgen receptor (Homo sapiens) (P10275 whole entry, looked up): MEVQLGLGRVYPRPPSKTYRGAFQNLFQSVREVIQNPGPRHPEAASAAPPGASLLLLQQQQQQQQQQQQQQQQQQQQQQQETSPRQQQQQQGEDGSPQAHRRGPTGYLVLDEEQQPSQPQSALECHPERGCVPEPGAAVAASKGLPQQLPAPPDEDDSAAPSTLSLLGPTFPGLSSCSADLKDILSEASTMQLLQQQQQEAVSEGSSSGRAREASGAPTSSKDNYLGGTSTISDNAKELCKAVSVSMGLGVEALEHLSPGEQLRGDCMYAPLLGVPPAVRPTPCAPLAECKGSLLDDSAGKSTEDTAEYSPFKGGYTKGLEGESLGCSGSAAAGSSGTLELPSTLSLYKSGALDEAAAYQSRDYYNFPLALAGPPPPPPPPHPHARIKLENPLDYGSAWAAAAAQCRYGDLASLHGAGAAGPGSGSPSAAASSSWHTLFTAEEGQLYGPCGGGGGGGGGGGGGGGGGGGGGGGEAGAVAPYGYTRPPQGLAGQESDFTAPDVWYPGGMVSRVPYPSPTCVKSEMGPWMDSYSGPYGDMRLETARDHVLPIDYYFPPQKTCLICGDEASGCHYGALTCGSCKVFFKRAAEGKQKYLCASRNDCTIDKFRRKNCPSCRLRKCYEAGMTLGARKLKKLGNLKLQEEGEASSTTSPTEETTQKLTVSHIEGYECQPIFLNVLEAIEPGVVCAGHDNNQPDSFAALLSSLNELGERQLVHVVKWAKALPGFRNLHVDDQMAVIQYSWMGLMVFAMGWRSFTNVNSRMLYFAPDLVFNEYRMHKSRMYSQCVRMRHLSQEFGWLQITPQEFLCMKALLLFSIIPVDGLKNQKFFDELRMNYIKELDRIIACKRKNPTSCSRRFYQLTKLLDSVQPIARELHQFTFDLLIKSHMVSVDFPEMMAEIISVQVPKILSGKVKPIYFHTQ

Take `Cc1cccc([N+](=O)[O-])c1`: the max response in experiment [1] is 1.89% (inactive) and 2.13% (inactive). Moreover, the Potency result in experiment [2], in experiment [4], in experiment [6], in experiment [7], in experiment [8] and in experiment [9] was “inactive” throughout. Further, the Potency result in [11], in experiment [13], in experiment [15] and in experiment [16] was “inactive” in each case. In addition, the compound was called inactive in experiment [3], in experiment [5], in experiment [10], in experiment [12], in experiment [14] and in experiment [17].

As to `O=NN1CCCC1`, the max response in [1] is -15.8% (inactive) and -5.95% (inactive). Besides, the Potency entry in experiment [2], in experiment [6], in [7], in experiment [11], in [13] and in [16] was “inactive” throughout. Further, the outcome in experiment [3], in experiment [5], in experiment [10], in [12], in experiment [14] and in experiment [17] was inactive. Moreover, the Potency result in experiment [9] is “inactive and 21.9 µM (active)”; in [15], “inactive and 38.9 µM (active)”.

`CCCC1COC(Cn2cncn2)(c2ccc(Cl)cc2Cl)O1` (configuration not stated): the Potency in experiment [1] is 25 µM (active) and 21.9 µM (active); in experiment [6], 49.9 µM (active) and inactive; in experiment [11], 25 µM (active) and 24.5 µM (active); in [19] it was 31.2 µM (active) and 30.6 µM (active). The Potency result in experiment [18], in [4], in experiment [7], in experiment [9], in experiment [13] and in experiment [15] was “inactive” throughout. In addition, the Potency entry in experiment [16] is “inactive”. The result in experiment [3], in experiment [5], in experiment [10], in [14] and in [17] was inactive.

As for `O=Cc1cccc(Oc2ccccc2)c1`, in experiment [1], the max response is -18.5% (inactive) and 0.95% (inactive). The Potency entry in experiment [2], in experiment [4], in experiment [6], in experiment [7], in experiment [8] and in experiment [9] was “inactive” each time. For the same compound, the Potency result in [11], in experiment [13], in [15] and in [16] was “inactive” each time. In addition, the outcome in [3], in experiment [5], in experiment [10], in [12], in experiment [14] and in experiment [17] was inactive.

As to `CCCCN(CC)C(=O)SCCC`, in experiment [1], the max response is 0.284% (inactive). For the same compound, the Potency entry in experiment [2], in experiment [4], in experiment [20], in experiment [6], in [7] and in experiment [8] was “inactive” throughout. Besides, the Potency result in experiment [9], in [11], in experiment [15], in experiment [16] and in experiment [19] was “inactive” each time. The result in experiment [3], in experiment [5], in [10], in experiment [12], in experiment [14] and in experiment [17] was inactive.

Turning to `CCOP(=S)(OCC)SCCSCC`, the max response in experiment [1] is 5.05% (inactive) and 1.7% (inactive). Besides, the Potency result in [2], in [4], in experiment [20], in experiment [6], in experiment [7] and in experiment [8] was “inactive” throughout. Besides, the Potency result in experiment [9], in [11], in experiment [15] and in experiment [16] was “inactive” throughout. The outcome in experiment [3], in [5], in experiment [10], in experiment [12], in [14] and in experiment [17] was inactive.

Consider `CCOC(=O)c1ccccc1C(=O)OCC`, for which the max response in experiment [1] is 0.767% (inactive) and 3.18% (inactive). For the same compound, the Potency entry in experiment [2], in experiment [4], in [6], in [7], in [8] and in [9] was “inactive” each time. Besides, the Potency entry in [11], in experiment [13], in experiment [15] and in experiment [16] was “inactive” throughout. For the same compound, the result in [3], in [5], in experiment [10], in experiment [12], in experiment [14] and in experiment [17] was inactive.

On to `CC(C#N)CCC#N` (configuration not stated), for which the max response in experiment [1] was 6.71% (inactive) and -8.28% (inactive). In addition, the Potency entry in experiment [2], in experiment [4], in experiment [20], in experiment [6], in [7] and in experiment [8] was “inactive” throughout. For the same compound, the Potency entry in experiment [9], in experiment [11], in experiment [15] and in [16] was “inactive” each time. Also, the compound was called inactive in experiment [3], in experiment [5], in [10], in [12], in experiment [14] and in [17].

With `CCC[CH2][Sn]([Cl])([Cl])[Cl]`, the Potency entry in [2], in experiment [4], in experiment [6], in experiment [7], in experiment [8] and in experiment [9] was “inactive” in each case. Besides, the Potency result in experiment [11], in experiment [15] and in experiment [16] was “inactive” in each case. The call in [3], in [5], in experiment [10], in [12], in experiment [14] and in [17] was inactive.

As to `COC(=O)NC(=S)Nc1ccccc1NC(=S)NC(=O)OC`, the Potency result in experiment [2], in experiment [4], in experiment [20], in experiment [6], in [7] and in [8] was “inactive” each time. Moreover, the Potency entry in experiment [9], in experiment [11], in [15] and in experiment [16] was “inactive” in each case. Further, the compound was classed as inactive in [3], in experiment [5], in experiment [10], in [12], in experiment [14] and in [17].

On to `CCOP(OCC)OCC`, for which the max response in experiment [1] is 7.3% (inactive) and 7.34% (inactive). Also, the Potency result in experiment [2], in experiment [4], in experiment [20], in experiment [6], in [7] and in experiment [8] was “inactive” in each case. Moreover, the Potency entry in experiment [9], in [11], in experiment [13], in [15] and in [16] was “inactive” in each case. In addition, the compound was called inactive in experiment [3], in experiment [5], in experiment [10], in experiment [12], in [14] and in experiment [17].

With `Cn1cc(-c2ccccc2)c(=O)c(-c2cccc(C(F)(F)F)c2)c1`, the Potency entry in [2], in experiment [18], in experiment [4], in experiment [6], in experiment [7] and in experiment [8] was “inactive” throughout. Besides, the Potency result in experiment [9], in [11], in [13], in experiment [15] and in experiment [16] was “inactive” each time. Besides, the compound was called inactive in experiment [3], in experiment [5], in experiment [10], in [12] and in experiment [17].

As to `O=S(=O)(c1ccc(Cl)cc1)c1cc(Cl)c(Cl)cc1Cl`, the Potency result in [2], in [4], in experiment [20], in experiment [6], in experiment [7] and in experiment [8] was “inactive” throughout. Besides, the Potency result in experiment [9], in [11], in [15] and in experiment [16] was “inactive” in each case. The compound was classed as inactive in [3], in experiment [5], in experiment [10], in [12], in [14] and in experiment [17].

`CC1OC(C)OC(C)O1` (configuration not stated): the max response in experiment [1] was 8.31% (inactive) and 5.6% (inactive). Further, the Potency result in [2], in experiment [4], in experiment [6], in [7], in experiment [8] and in experiment [9] was “inactive” in each case. The Potency entry in [11], in experiment [13], in experiment [15] and in [16] was “inactive” throughout. Besides, the compound was classed as inactive in experiment [3], in experiment [5], in experiment [10], in experiment [12], in experiment [14] and in [17].

These data come from PubChem BioAssay (Tox21).
